# Measured values reported in PubChem BioAssay (EPA / NIEHS).
# Inconclusive results are not listed. The source made the active and inactive calls. Rule for the calls, unless noted: active = hit-call score of the fitted dose curve at least 0.9, where 1 is the maximum; inactive = score below 0.9.
# Tests used:
# [1] = CCTE_Shafer_MEA_acute_AB: CCTE's Alamar Blue Assay for Cytotoxicity in the Neural Acute Assay, Shafer Lab (AID 2284069; active = hit-call score of the fitted dose curve at least 0.9, where 1 is the maximum;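 note: active compounds lower the viability signal compared with DMSO wells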)
# Outline: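 Primary rat cortical neurons on MEA plates, exposed acutely after baseline recording on day 13 or 15 post-plating. Viability by CellTiter Blue resazurin reduction (1:6 reagent dilution), fluorescence 544/590 nm; loss of signal versus DMSO.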
# [2] = CCTE_Shafer_MEA_acute_LDH: CCTE's Lactate Dehydrogenase Assay for Cytotoxicity in the Neural Acute Assay, Shafer Lab (AID 2284086; active = hit-call score of the fitted dose curve at least 0.9, where 1 is the maximum;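 note: active means LDH release rises above DMSO vehicle level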)
# Outline: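 Primary rat cortical neurons on 48-well MEA plates, treated on day 13 or 15 post-plating. After the 40-min recording with compound, medium LDH release was read by absorbance at 490 nm. Gain of signal was fitted against DMSO negative control.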
# [3] = TAMU_PeakParms_SingleDonor1434_Chronotropy: Texas A&M University (TAMU) 1.5-hr Human Induced Pluripotent Stem Cell (iPSC)-derived Cardiomyocytes Calcium (Ca+2) Flux Assay for Cardiotoxicity: Chronotropy (changes in peak frequency) (AID 2284217); conditions: actives raise or lower the signal
# Outline: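 iPSC-derived cardiomyocytes (single donor 1434) dosed at 0.2, 1, 10 and 100 uM in 0.5% DMSO for 1.5 h at 37C; Ca2+ dye fluorescence gave average beat frequency. Zero-beat points removed; bidirectional fit versus DMSO, POD as EC05.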
# [4] = CCTE_Shafer_MEA_dev_AB: CCTE's Alamar Blue Assay for Cytotoxicity in the Neural Network Formation Assay, Shafer Lab (AID 2284083; active = hit-call score of the fitted dose curve at least 0.9, where 1 is the maximum;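 note: twelve days of exposure from plating with re-dosing on DIV 5 and 9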)
# Outline: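 Primary rat cortical neurons on PEI-coated 48-well MEA plates, 1.5 x 10^5 cells/well in laminin drop; compound exposure from day 0 of plating for twelve days, renewed at medium changes on DIV 5 and 9. Viability read as resazurin reduction by fluorescence, relative to DMSO.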
# [5] = CCTE_Shafer_MEA_dev_mutual_information_norm: CCTE's Neural Network Formation Assay for Mutual Information Normalization, Shafer Lab (AID 2284091);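 for AC50: mutual information between electrodes summarised as area under curve across four recording days; potency is for a decrease in mutual information relative to DMSO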
# Outline: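 Rat cortical cultures, 48-well MEA, continuous exposure DIV 0–12 with full media/compound change DIV 5 and 9. Readout: inter-electrode mutual information, AxIS adaptive spike detection; AUC across DIV 5/7/9/12 recordings; DMSO baseline, negative fitting direction.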
# [6] = CCTE_Shafer_MEA_dev_correlation_coefficient_mean: CCTE's Neural Network Formation Assay for Mean Correlation Coefficient, Shafer Lab (AID 2284093);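 for AC50: well mean pairwise spike train correlation integrated as AUC over recording days 5 to 12; potency fitted for loss of correlation relative to DMSO vehicle wells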
# Outline: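 Spontaneous activity recorded on days 5, 7, 9 and 12 post-plating; pairwise spike correlations are averaged across active electrodes and collapsed to an area-under-curve. Rat cortical cultures are dosed from plating through 12 days, with compound renewed at media changes.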
# [7] = IUF_NPC1b_proliferation_BrdU_72hr: Leibniz Research Institute for Environmental Medicine (IUF) 72-hour Neural Progenitor Cell Bromodeoxyuridine (BrdU) Proliferation Assay (NPC1b) (AID 2284207)
# Outline: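 hNPC spheres (primary, GW 16-19 fetal cortex), single sphere/well, EGF+FGF medium; 72 h compound, no renewal; BrdU pulse last 16 h; luminescent ELISA; activity vs DMSO baseline; growth-factor withdrawal as positive control.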
# [8] = IUF_NPC1a_proliferation_area_72hr: Leibniz Research Institute for Environmental Medicine (IUF) 72-hour Neural Progenitor Cell Proliferation Area Assay (NPC1a) (AID 2284208)
# Outline: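 hNPC spheres (human fetal cortex, GW 16-19), one per poly-Hema U-bottom well; EGF+FGF medium; dosed day 0, no re-dosing; 72 h, 37C, 5% CO2; phase-contrast sphere area; DMSO = baseline; minus-GF = positive ctrl.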
# [9] = IUF_NPC1_viability_72hr: Viability Assessment at 72 hours in the Leibniz Research Institute for Environmental Medicine (IUF) Neural Progenitor Cell Proliferation Assay (NPC1) (AID 2284209)
# Outline: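 Human fetal-cortex neural progenitor spheres (0.25–0.35 mm, one per well) grown in EGF/FGF proliferation medium at 37C, pH 7.2-7.6, exposed 72 h without renewal; viability read as alamar blue resazurin-to-resorufin fluorescence relative to DMSO.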
# [10] = CCTE_Mundy_HCI_Cortical_Synap_Neur_Matur_NeuriteSpotCountPerNeuriteLength: CCTE's Synaptogenesis and Neurite Maturation Assay in rat cortical cells for Neurite Spot Count per Neurite Length, Mundy Lab (AID 2284210)
# Outline: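 Rat primary cortical cultures, glia arrested with AraC at DIV 5, were dosed with media change at DIV 7 and fixed at DIV 12. Synaptophysin puncta per MAP2-labelled neurite length were quantified by high-content imaging versus DMSO.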
# [11] = CCTE_Mundy_HCI_Cortical_Synap_Neur_Matur_BPCount: CCTE's Synaptogenesis and Neurite Maturation Assay in rat cortical cells for Branch Point Count, Mundy Lab (AID 2284211)
# Outline: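 Branch point number is quantified by automated imaging of fluorescently labelled neurites and synapses in rat primary cortical neurons exposed from DIV 7 to DIV 12. Activity is analysed relative to DMSO negative control.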
# [12] = CCTE_Mundy_HCI_Cortical_NOG_NeuriteCount: CCTE's Neurite Outgrowth Assay in rat cortical cells for Neurite Count, Mundy Lab (AID 2284212);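 note: cells fixed about two days after chemical exposure began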
# Outline: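 Neurite number per cell from high-content imaging of betaIII-tubulin immunostaining, with Hoechst nuclear counterstain.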
# [13] = CCTE_Mundy_HCI_Cortical_NOG_NeuriteLength: CCTE's Neurite Outgrowth Assay in rat cortical cells for Neurite Length, Mundy Lab (AID 2284213);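 for AC50: neurites imaged about 48 to 50 h after chemical exposure began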
# Outline: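 Neurite length was read by high-content imaging of βIII-tubulin-labelled neurites in rat primary cortical cultures. Activity was fitted relative to DMSO.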
# [14] = CCTE_Mundy_HCI_Cortical_Synap_Neur_Matur_NeuriteLength: CCTE's Synaptogenesis and Neurite Maturation Assay in rat cortical cells for Neurite Length, Mundy Lab (AID 2284214)
# Outline: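 Rat primary cortical cells were plated, treated with AraC at DIV 5 to arrest glial growth, then chemical-dosed with media change at DIV 7 through DIV 12. Fixed cells stained for MAP2, synaptophysin and Hoechst; neurite length quantified by high-content imaging.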
# [15] = CCTE_Mundy_HCI_Cortical_Synap_Neur_Matur_NeuriteSpotCountPerNeuron: CCTE's Synaptogenesis and Neurite Maturation Assay in rat cortical cells for Neurite Spot Count per Neuron Count, Mundy Lab (AID 2284215)
# Outline: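 Read-out: neurite-associated synaptophysin puncta per neuron, imaged by high-content analysis after MAP2, synaptophysin and Hoechst staining. Rat primary cortical cultures, dosed DIV 7 through DIV 12; DMSO served as baseline.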
# [16] = CCTE_Mundy_HCI_Cortical_Synap_Neur_Matur_SynapseCount: CCTE's Synaptogenesis and Neurite Maturation Assay in rat cortical cells for Synapse Count, Mundy Lab (AID 2284218)
# Outline: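 Rat primary cortical cells in 96-well plates received AraC at DIV 5 and were dosed with chemicals at DIV 7 with media change, through DIV 12 (288.33 h). Synapses per neuron counted by high-content imaging of MAP2/synaptophysin/Hoechst staining, versus DMSO baseline.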
# [17] = UKN4_HCS_LUHMES_neurite_outgrowth: University of Konstanz (UKN) Leist Lab Neurite Outgrowth Assay in human LUHMES cells (UKN4) (AID 2284206); conditions: actives raise or lower the signal
# Outline: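 LUHMES neuronal precursors differentiated 2 days, replated without cAMP/GDNF, then exposed to chemicals for 24 h. Neurite area imaged by high-content microscopy after calcein-AM staining; Hoechst H-33342 marks viability. Bidirectional fit versus DMSO.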
# [18] = UKN5_HCS_SBAD2_neurite_outgrowth: University of Konstanz (UKN) Leist Lab Neurite Outgrowth Assay in human iPSC-derived immature Dorsal Root Ganglia Neurons (UKN5) (AID 2284070); conditions: actives raise or lower the signal
# Outline: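 Human iPSC-derived immature DRG neurons (SBAD2) on Matrigel with CHIR99021 (1.5 uM), SU5402 (5 uM), DAPT (5 uM); compounds added 1 h post-seeding for 24 h. Calcein-AM neurite area imaged; bidirectional fit vs DMSO.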
# [19] = UKN2_HCS_IMR90_neural_migration: University of Konstanz (UKN) Leist Lab Neural Crest Cell Migration Assay in human induced IMR90 Pluripotent Stem Cells (UKN2) (AID 2284204); conditions: actives raise or lower the signal
# Outline: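 iPSC-derived IMR90 neural crest cells on PLO/laminin/fibronectin were seeded around silicone stoppers; after stopper removal, migration in N2-S medium with EGF and FGF ran 24 h before 24 h chemical exposure. Calcein-AM/Hoechst high-content imaging; bidirectional fit versus DMSO.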
# [20] = CCTE_Mundy_HCI_hN2_NOG_NeuriteCount: CCTE's Neurite Outgrowth Assay in human hN2 cells for Neurite Count, Mundy Lab (AID 2284219; active = hit-call score of the fitted dose curve at least 0.9, where 1 is the maximum)
# Outline: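 In this morphology assay, hNP1-derived neurons received test chemical 2 h post-plating and were fixed two days later in warm paraformaldehyde/sucrose containing Hoechst 33342. Neurites, labelled by rabbit anti-βIII-tubulin (1:800) and Alexa Fluor-488 (1:500), were counted automatically.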
compound,measurement,setting,value
O=C(N[C@@H](c1ccccc1)[C@@H]1CCCCN1)c1cccc(C(F)(F)F)c1Cl,outcome,[1],inactive
same,outcome,[2],inactive
Nc1nc(=S)c2[nH]cnc2[nH]1,outcome,[1],inactive
same,outcome,[2],inactive
same,AC50,[3],89.6 µM (active)
CCc1nc(N)nc(N)c1-c1ccc(Cl)cc1,outcome,[3],inactive
NC(=Nc1ccccc1)Nc1ccccc1,outcome,[1],inactive
same,outcome,[2],inactive
Cc1occc(=O)c1O,outcome,[3],inactive
CC(=O)CC(c1ccccc1)c1c(O)c2ccccc2oc1=O (centres undefined),outcome,[4],inactive
same,outcome,[5],inactive
same,outcome,[6],inactive
same,outcome,[7],inactive
same,outcome,[8],inactive
same,outcome,[9],inactive
same,outcome,[10],inactive
same,outcome,[11],inactive
same,outcome,[12],inactive
same,outcome,[13],inactive
same,outcome,[14],inactive
same,outcome,[15],inactive
same,outcome,[16],inactive
CCc1cc(C2=C(C(=O)O)N(c3ccccc3C(F)(F)F)S(=O)(=O)c3ccccc32)cc2c1OCO2,outcome,[1],inactive
same,outcome,[2],inactive
CCCCC(CC)COP(=O)(OCC(CC)CCCC)OCC(CC)CCCC (centres undefined),outcome,[2],inactive
CN(C)C(=O)NC1(c2ccccc2)CCN(CC[C@@]2(c3ccc(F)c(F)c3)CN(C(=O)c3ccccc3)CCO2)CC1,outcome,[1],inactive
same,outcome,[2],inactive
CCCC(=O)O,outcome,[1],inactive
same,outcome,[2],inactive
CC(N)=O,outcome,[2],inactive
O=C1OC(c2ccc(O)cc2)(c2ccc(O)cc2)c2ccccc21,outcome,[1],inactive
COc1ccc(OC(F)(F)F)cc1CN[C@H]1CCCN[C@H]1c1ccccc1,outcome,[1],inactive
same,outcome,[2],inactive
CN(C)C(=O)NC1(c2ccccc2)CCN(CCC[C@]2(c3ccc(Cl)c(Cl)c3)CCCN(C(=O)c3ccccc3)C2)CC1,outcome,[1],inactive
same,outcome,[2],inactive
OCC(O)CO,outcome,[4],inactive
same,outcome,[5],inactive
same,outcome,[6],inactive
same,outcome,[17],inactive
same,outcome,[7],inactive
same,outcome,[8],inactive
same,outcome,[9],inactive
same,outcome,[10],inactive
same,outcome,[11],inactive
same,outcome,[12],inactive
same,outcome,[13],inactive
same,outcome,[14],inactive
same,outcome,[15],inactive
same,outcome,[16],inactive
COC(=O)[C@H]1[C@H]2C[C@@H]3c4[nH]c5cc(OC)ccc5c4CCN3C[C@H]2C[C@@H](OC(=O)c2cc(OC)c(OC)c(OC)c2)[C@@H]1OC,outcome,[1],inactive
same,AC50,[4],10 µM (active)
same,outcome,[2],inactive
same,AC50,[5],5.56 µM (active)
same,AC50,[6],10 µM (active)
same,outcome,[3],inactive
CC(C)NCC(O)c1ccc(O)c(O)c1 (centres undefined),outcome,[1],inactive
same,outcome,[2],inactive
Cc1ccc(C(C)(C)C)c(O)c1,outcome,[2],inactive
Oc1ccc(O)cc1,outcome,[1],inactive
same,outcome,[2],inactive
CC(C)COC(=O)CCCCC(=O)OCC(C)C,outcome,[1],inactive
same,outcome,[2],inactive
C/C=C/c1ccc(OC)cc1,outcome,[1],inactive
same,outcome,[2],inactive
Cc1cc(Cc2ccc(N)c(C)c2)ccc1N,outcome,[1],inactive
same,outcome,[2],inactive
Cc1cc(SC2=C(O)C[C@@](CCc3ccc(N)cc3)(C(C)C)OC2=O)c(C(C)(C)C)cc1CO,outcome,[2],inactive
CC1=C(C)S(=O)(=O)CCS1(=O)=O,outcome,[2],inactive
O=C1NC(=O)C(c2ccccc2)(c2ccccc2)N1,outcome,[18],inactive
same,outcome,[5],inactive
same,outcome,[6],inactive
same,outcome,[19],inactive
same,outcome,[17],inactive
same,outcome,[7],inactive
same,outcome,[8],inactive
same,outcome,[9],inactive
same,outcome,[10],inactive
same,outcome,[13],inactive
same,outcome,[14],inactive
same,outcome,[15],inactive
same,outcome,[16],inactive
same,outcome,[20],inactive
O=C(O)CN(CC(=O)O)CC(=O)O,outcome,[2],inactive
CN(C)CCCN1c2ccccc2Sc2ccc(Cl)cc21,outcome,[1],inactive
same,AC50,[18],6.11 µM (active)
same,AC50,[4],15 µM (active)
same,outcome,[2],inactive
same,AC50,[5],5.4 µM (active)
same,AC50,[6],5.87 µM (active)
same,AC50,[19],8.89 µM (active)
same,AC50,[17],6.73 µM (active)
same,AC50,[7],4.53 µM (active)
same,AC50,[8],11.8 µM (active)
same,AC50,[9],18.8 µM (active)
same,AC50,[10],28.4 µM (active)
same,AC50,[11],12.8 µM (active)
same,AC50,[13],10.7 µM (active)
same,AC50,[14],12.8 µM (active)
same,AC50,[15],11.8 µM (active)
same,AC50,[16],11.8 µM (active)
same,AC50,[20],11 µM (active)
CCN(CC)CCOc1ccc(C(=C(Cl)c2ccccc2)c2ccccc2)cc1,outcome,[1],inactive
same,outcome,[2],inactive
c1ccc2occc2c1,outcome,[1],inactive
same,outcome,[2],inactive
CSc1ccc(Oc2ccc(S(N)(=O)=O)cc2CN(C)C)cc1C,outcome,[1],inactive
O=C(O)CC(O)(CC(=O)O)C(=O)O,outcome,[3],inactive
Cc1c(C)c2c(c(C)c1O)CCC(C)(COc1ccc(CC3SC(=O)NC3=O)cc1)O2 (centres undefined),outcome,[1],inactive
OCC(CO)n1cnc(-c2ccc(F)cc2)c1-c1ccnc(Oc2ccccc2)n1,outcome,[2],inactive
